For 15 molecules, growth results are on record in PubChem BioAssay (NCI).

Molecules are shown by their SMILES. The panel holds about 83,000 compounds, 20% with a hit somewhere; the sample as a whole holds those more often.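 The test compound was applied at a single concentration to cells in 96-well plates for 48 hours, and percent growth was recorded.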 Values without a mark were called inactive. Activity calls are given as the source filed them. Rule for the calls: active = growth percent below 10; inactive = the rest.

What all share (test): NCI-60 one-dose screen, 48 h (100 = growth as untreated, 0 = no growth, -100 = all killed)
One experiment has as its system HCT-15 colon. Particulars: 10 µM unless noted.
For the next experiment, the system named is HT29 colon. The conditions noted are these: 10 µM unless noted.
In another experiment the test system is SNB-75 CNS. The conditions noted are these: 10 µM unless noted.
The test system of another experiment is SNB-19 CNS. The conditions noted are these: 10 µM unless noted.
For another experiment, the system named is U251 CNS. Particulars: 10 µM unless noted.
The subject of another experiment is PC-3 prostate. The conditions noted are these: 10 µM unless noted.
Another experiment relates to SK-MEL-5 melanoma. The conditions noted are these: 10 µM unless noted.
The next experiment deals with UACC-62 melanoma. The conditions noted are these: 10 µM unless noted.
In a further experiment the test system is SK-MEL-28 melanoma. The conditions noted are these: 10 µM unless noted.
For a further experiment, the system named is LOX IMVI melanoma. Particulars: 10 µM.

Turning to `CCCc1cccc(CCC)c1NC(=O)Nc1cc(Cl)cc(Cl)c1`, the growth in the experiment with HCT-15 colon is 113%; in the experiment with HT29 colon, 107%; with SNB-75 CNS, 108%; with SNB-19 CNS it was 99.5%; with U251 CNS it was 101%; in the experiment with PC-3 prostate, 101%. Moreover, the growth was 94.3% in the experiment on SK-MEL-5 melanoma, 90% in the experiment on UACC-62 melanoma and 103% in the experiment on SK-MEL-28 melanoma.
For `NS(=O)(=O)c1cc(=O)[nH]c(=O)[nH]1`, the growth with HCT-15 colon was 111%; in the experiment with HT29 colon, 108%; with SNB-75 CNS, 93.1%; in the experiment on SNB-19 CNS, 106%; in the experiment with U251 CNS, 98%; in the experiment with PC-3 prostate, 120%. In addition, the growth in the experiment with SK-MEL-5 melanoma is 107%; with LOX IMVI melanoma, 93.4%; in the experiment with SK-MEL-28 melanoma it was 110%.
In the case of `COc1cccc(N=CNc2cccc(OC)c2)c1`, the growth is 85.2% in the experiment on HCT-15 colon; 99.6% with HT29 colon; 90.8% in the experiment on SNB-75 CNS; 103% with SNB-19 CNS; 95.9% in the experiment with U251 CNS; 84.2% in the experiment with PC-3 prostate. Also, the values for the growth in the experiment with SK-MEL-5 melanoma, in the experiment on UACC-62 melanoma and in the experiment with SK-MEL-28 melanoma were 99%, 56.4% and 106%, respectively.
For the molecule `CCCC(=O)c1cccs1`, the growth with HCT-15 colon was 100%; in the experiment with HT29 colon, 98%; with SNB-75 CNS, 88.5%; in the experiment with SNB-19 CNS it was 101%; with U251 CNS it was 110%; in the experiment with PC-3 prostate, 89.2%. The growth in the experiment with SK-MEL-5 melanoma was 105%; in the experiment on UACC-62 melanoma, 95.1%; in the experiment on SK-MEL-28 melanoma, 107%.
On to `CC1CC2C3CCC4=CC(=O)CCC4(C)C3CCC2(C)C1(O)C(=O)CO` (stereo not given), for which the growth was 106% in the experiment on HCT-15 colon; 97.4% in the experiment on HT29 colon; 110% in the experiment on SNB-75 CNS; 110% in the experiment on SNB-19 CNS; 108% with U251 CNS; 93.9% in the experiment with PC-3 prostate. The values for the growth in the experiment on SK-MEL-5 melanoma, in the experiment on UACC-62 melanoma and in the experiment on SK-MEL-28 melanoma were 104%, 108% and 109%, respectively.
Regarding `COC(=O)C1(CC(C)=O)NC(=S)NC(=O)C1C#N` (stereo not given), the growth in the experiment on HCT-15 colon is 106%; in the experiment with HT29 colon, 104%; in the experiment on SNB-75 CNS, 112%; in the experiment with SNB-19 CNS, 98.4%; in the experiment with U251 CNS it was 109%; in the experiment with PC-3 prostate it was 119%. For the same molecule, the values for the growth in the experiment with SK-MEL-5 melanoma, with UACC-62 melanoma and with SK-MEL-28 melanoma were 100%, 103% and 118%, respectively.
Take `CC(C)C(=O)OCCOc1ccc(C(C)(C)C)cc1`: the growth was 100% in the experiment with HCT-15 colon; 93.1% in the experiment on HT29 colon; 94.1% in the experiment with SNB-75 CNS; 98.8% in the experiment with SNB-19 CNS; 88.4% in the experiment with U251 CNS; 91.6% in the experiment with PC-3 prostate. The growth is 102% with SK-MEL-5 melanoma, 95.8% in the experiment on LOX IMVI melanoma and 110% in the experiment with SK-MEL-28 melanoma.
Turning to `CCOC(=O)c1ccc(NC(C)=O)o1`, the growth in the experiment on HCT-15 colon is 106%; in the experiment on HT29 colon, 102%; in the experiment on SNB-75 CNS it was 94.3%; with SNB-19 CNS, 97.1%; in the experiment on U251 CNS, 94.1%; with PC-3 prostate it was 95.8%. For the same molecule, the growth in the experiment on SK-MEL-5 melanoma was 97.9%; in the experiment on UACC-62 melanoma, 90.4%; in the experiment on SK-MEL-28 melanoma, 118%.
Take `C=C(c1ccc(N(C)C)cc1)c1ccc(N(C)C)cc1`: the growth is 6.8% (active) in the experiment with HCT-15 colon; -31.6% (active) in the experiment with HT29 colon; -14.5% (active) in the experiment with SNB-75 CNS; 20.6% in the experiment with SNB-19 CNS; 3.57% (active) in the experiment with U251 CNS; 25.7% with PC-3 prostate. The growth in the experiment on SK-MEL-5 melanoma was -0.97% (active); in the experiment on UACC-62 melanoma, -8.67% (active); in the experiment on SK-MEL-28 melanoma it was 31.5%.
`CCOC(C=O)OCC`: the growth in the experiment with HCT-15 colon was 102%; in the experiment on HT29 colon it was 99.7%; with SNB-75 CNS, 98.5%; in the experiment on SNB-19 CNS, 106%; in the experiment with U251 CNS, 97.4%; in the experiment on PC-3 prostate, 95.1%. Also, the figures for the growth in the experiment with SK-MEL-5 melanoma, with LOX IMVI melanoma and in the experiment on SK-MEL-28 melanoma were 106%, 94.1% and 116%, respectively.
`c1ccc2c(NCCCN3CCN(CCCNc4c5ccccc5nc5ccccc45)CC3)c3ccccc3nc2c1`: the growth with HCT-15 colon is 2.79% [100 µM] (active); with HT29 colon it was -37.3% [100 µM] (active); in the experiment on SNB-75 CNS, -91% [100 µM] (active); with SNB-19 CNS it was -21.1% [100 µM] (active); with U251 CNS it was -19.4% [100 µM] (active); in the experiment on PC-3 prostate, -33.1% [100 µM] (active). Also, the results for the growth in the experiment on SK-MEL-5 melanoma, in the experiment with UACC-62 melanoma and with SK-MEL-28 melanoma were -70.3% [100 µM] (active), -88.5% [100 µM] (active) and -72.3% [100 µM] (active), respectively.
With `O=C(NCc1ccccc1)c1cccc([N+](=O)[O-])c1`, the growth with HCT-15 colon was 104%; in the experiment on HT29 colon, 97.8%; with SNB-75 CNS, 101%; in the experiment with SNB-19 CNS it was 95.1%; in the experiment on U251 CNS, 89.1%; with PC-3 prostate it was 88.9%. Moreover, the growth in the experiment on SK-MEL-5 melanoma is 103%; with LOX IMVI melanoma, 105%; in the experiment with SK-MEL-28 melanoma it was 114%.
For `CC1(C)OC(=O)CC1=O`, the growth in the experiment with HCT-15 colon was 110%; in the experiment on HT29 colon it was 93.5%; in the experiment on SNB-75 CNS, 93.5%; in the experiment with SNB-19 CNS, 105%; in the experiment with U251 CNS, 83.2%; in the experiment with PC-3 prostate it was 81.5%. For the same molecule, the growth in the experiment on SK-MEL-5 melanoma was 98.7%; with LOX IMVI melanoma, 96.9%; in the experiment with SK-MEL-28 melanoma, 109%.
`COc1cc(OC)c2cc(C(=O)c3ccc(C#N)cc3)c(=O)oc2c1`: the growth in the experiment with HCT-15 colon is 105%; in the experiment on HT29 colon it was 104%; in the experiment on SNB-75 CNS it was 85.5%; in the experiment on SNB-19 CNS it was 88.5%; with U251 CNS, 105%; in the experiment on PC-3 prostate, 107%. Also, the growth was 97.6% in the experiment with SK-MEL-5 melanoma, 91.8% in the experiment on UACC-62 melanoma and 99.5% with SK-MEL-28 melanoma.
For `CC(=O)C[n+]1ccc(C)cc1Sc1ccccc1C`, the growth in the experiment on HCT-15 colon was 97.1%; in the experiment with HT29 colon it was 99.1%; in the experiment with SNB-75 CNS, 76%; in the experiment with SNB-19 CNS it was 91.1%; with U251 CNS it was 93.3%; in the experiment with PC-3 prostate, 91.8%. Further, the growth was 92% with SK-MEL-5 melanoma, 86.6% in the experiment with LOX IMVI melanoma and 104% in the experiment with SK-MEL-28 melanoma.
